From PubChem BioAssay AID504843 (Broad Institute, 2011)
In all, about 1,200 compounds went through this assay and about 360 (30%) were called active. How the calls were made is not given here. Not all results are given here. Entries with a potency or affinity are not part of this list.

experiment: bacterial growth inhibition, dose response, counter-screen, BacTiter-Glo luminescence, cherry-picked samples (AID 504843); details: BacTiter-Glo ATP luminescence; series mostly up to 15 µM; activity change, negative = inhibition: at the top concentration;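 further: growth measured after 8 h incubation at 30 °C; 0% = median of sample compound wells and -100% = antibiotic control wells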

| Structure (SMILES) | activity change, negative = inhibition |
| --- | --- |
| CCOc1ccc(-c2cn(-c3ccc(OC)cc3)c(SC)n2)cc1 | 4.67% (inactive) |
| COc1cccc(NC(=O)Nc2cnccn2)c1 | 17.8% (inactive) |
| COC(=O)C1=CN(C(C)C)C=C(C(=O)OC)C1c1cccc(OC)c1 | -0.278% (inactive) |
| CCOc1ccc2[nH]c(C)c(CN3CCCCC3)c(=O)c2c1 | 0.19% (inactive) |
| CCSC1=C(C#N)C(c2ccc(Cl)cc2)C2=C(CCCC2=O)N1 (centres undefined) | -2.99% (inactive) |
| CC(C)N1C(=O)NC2(c3ccccc3)N(C)C(=O)N(C)C12c1ccccc1 (centres undefined) | 3.92% (inactive) |
| O=C(N1CCCC1)C12CC3CC(C1)CC(C(=O)N1CCCC1)(C3)C2 | -9.58% (inactive) |
| CN(C)c1ccc(C(=O)C(O)c2ccc(C(C)(C)C)cc2)cc1 (centres undefined) | -7.55% (inactive) |
| CN(C)S(=O)(=O)n1cc(/C=C(\NC(=O)c2ccccc2F)C(=O)N2CCOCC2)c2ccccc21 | 0.486% (inactive) |
| O=C(NCc1ccc2c(c1)OCO2)c1c(O)c2cccc3c2n(c1=O)CCC3 | 8.33% (inactive) |
| CCOc1ccccc1NC(=O)NCc1ccc2c(c1)OCO2 | 12% (inactive) |
| COCCNc1nc(N)c([N+](=O)[O-])c(NCC2CCCO2)n1 (centres undefined) | 13.3% (inactive) |
| Cn1ccc(=Nc2ccc(NC(=O)c3ccc(N=c4ccn(C)c5ccc([N+](=O)[O-])cc45)cc3)cc2)cc1 | 8.29% (inactive) |
| Clc1ccccc1CSc1nnc(-c2cccnc2)n1Cc1ccco1 | -1.87% (inactive) |
| Cc1cc(=O)[nH]c(SCC(=O)NCc2ccc3c(c2)OCO3)n1 | -3.42% (inactive) |
| N=C(N)c1ccc(/C=C/c2ccc(C(=N)N)cc2O)cc1 | 10.4% (inactive) |
| O=C(Nc1ccc2c(c1)OCCO2)c1ccc(Cl)c(S(=O)(=O)N2CCCCC2)c1 | 11.6% (inactive) |
| O=C(C1CCCN(S(=O)(=O)c2cccnc2)C1)N1CCn2c1nc1ccccc12 (centres undefined) | -1.21% (inactive) |
| Cc1c(NC(=O)Nc2ccccc2)cccc1[N+](=O)[O-] | 11.4% (inactive) |
| CCOC(=O)c1sc(C)c2c1NC(C)(c1ccccc1)NC2=O (centres undefined) | -12.4% (inactive) |
| COc1ccc(CN2CSC(=S)N(Cc3ccccc3)C2)cc1 | 2.29% (inactive) |
| CC(C)(C)c1nnc(NC(=O)NS(=O)(=O)c2ccccc2)s1 | 12.1% (inactive) |
| Cc1nc(Nc2ccc(Cl)cc2Cl)sc1C(=O)Nc1ccccc1 | -6.74% (inactive) |

| Structure (SMILES) | activity change, negative = inhibition |
| --- | --- |
| O=C(NCc1cccnc1)C(=O)NCC1OCCN1S(=O)(=O)c1ccc(F)cc1 (centres undefined) | -3.66% (inactive) |
| Cc1cc(C(=O)NNC(=O)c2ccc(F)cc2)c(C)s1 | 11.2% (inactive) |
| O=C(c1n[nH]c2ccccc12)N1CCOCC1 | -3.98% (inactive) |
| CCN(CC)CC(=O)N(CC(=O)Nc1c(C)cc(C)cc1C)C1CCCCC1 | 6.71% (inactive) |
| CCCCN(C)C(=O)c1cc2cc([N+](=O)[O-])cc(OC)c2oc1=O | 16.6% (inactive) |
| CCOC(=O)c1sc(Nc2nc3ccc(OC)cc3s2)cc1C | -1.02% (inactive) |
| COc1ccc(OC)c(NC(=O)NCc2cccnc2)c1 | 1.13% (inactive) |
| COc1ccc(S(=O)(=O)N2CCC(C(=O)NCc3cccnc3)CC2)cc1OC | 9.42% (inactive) |
| COc1ccc(C(=O)OC(C)CN2CCN(C)CC2)cc1 (centres undefined) | -6.2% (inactive) |
| CC(=O)c1ccc(NC(=O)CSc2nc(N3CCOCC3)nc(N3CCOCC3)n2)cc1 | -8.88% (inactive) |
| NC(=O)C1CCN(C(=O)CSc2nc3ccccc3o2)CC1 | -10.7% (inactive) |
| CCCCNC(=O)NNC(=O)c1ccc(F)cc1 | 17.9% (inactive) |
| COc1ccc(C2OC(=O)CC2C(=O)NCc2ccc(F)cc2)cc1OC (centres undefined) | 11.5% (inactive) |
| CCOC(=O)N1CCN(c2ccc(C(=O)CC)cc2F)CC1 | 1.6% (inactive) |
| O=C(O)Cn1cc(C(=S)N2CCOCC2)c2ccccc21 | 1.11% (inactive) |
| O=C(NC(=S)N1CCc2ccccc21)c1ccccc1Cl | 3.89% (inactive) |
| COCCn1c(=NC(=O)c2ccc3c(c2)OCCO3)sc2cc(S(N)(=O)=O)ccc21 | 12.3% (inactive) |
| CCOC(=O)C1=C(C)c2ccccc2OC1(C(=O)OCC)C(C)C (centres undefined) | 12% (inactive) |
| CCOc1ccc(S(=O)(=O)Nc2cc(Cl)ccc2O)cc1 | 0.342% (inactive) |
| Cc1ccc(NC(=O)CCCc2nc3ccccc3s2)c(O)c1 | -5.14% (inactive) |
| O=C(COc1ccc2c3c(c(=O)oc2c1)CCCC3)NCCCn1ccnc1 | -22.2% (inactive) |
| O=C(N/N=C/c1cn(-c2cccs2)nc1-c1ccccc1)c1ccccc1O | 13.5% (inactive) |
| Oc1c(Cl)cc(Cl)cc1C1Nc2ccccc2-n2cccc21 (centres undefined) | -4.71% (inactive) |

| Structure (SMILES) | activity change, negative = inhibition |
| --- | --- |
| COc1ccc(N(C2=NCCCS2)S(=O)(=O)c2ccc(C(C)(C)C)cc2)cc1 | -5% (inactive) |
| Cc1cc(C(=O)CN2C(=O)C3CC=CCC3C2=O)c(C)n1-c1ccccc1 (centres undefined) | 12.8% (inactive) |
| C=C(C)CSc1nnc(-c2ccc(OC)c(OC)c2)n1N | 9.53% (inactive) |
| CCCCOc1ccc(C2CC(=O)N(C)C2=O)cc1 (centres undefined) | 12.5% (inactive) |
| CCCCC1C(=O)N(c2ccccc2)N(c2ccc(O)cc2)C1=O (centres undefined) | 16.9% (inactive) |
| CO[C@H]1/C=C/O[C@@]2(C)Oc3c(C)c(O)c4c(O)c(c5c(c4c3C2=O)NC2(CCN(CC(C)C)CC2)N=5)=NC(=O)/C(C)=C\C=C\[C@H](C)[C@H](O)[C@@H](C)[C@@H](O)[C@@H](C)[C@H](OC(C)=O)[C@@H]1C | 13.9% (inactive) |
| CCc1cccc(CC)c1NC(=S)NCC(c1cccnc1)N(C)C (centres undefined) | -1.21% (inactive) |
| O=C(CCCn1c(=O)[nH]c2ccsc2c1=O)N1CCCCC1 | -13.5% (inactive) |
| CCCCNC(=O)COC(=O)CCC(=O)c1cccs1 | -2.41% (inactive) |
| Cc1n[nH]c(=O)nc1N1CCc2ccccc2C1 | -11.8% (inactive) |
| CCOc1nc(Nc2ccc(OC)c(Cl)c2)nc(OCC)n1 | -13.6% (inactive) |
| CC1=NN(c2ccccc2)C(=O)C1c1ccccc1 (centres undefined) | -7.25% (inactive) |
| Cc1ccc(OC(=O)c2cc(=O)c3ccccc3o2)cc1 | 11.8% (inactive) |
| COc1cccc(-c2nn3c(-c4ccccn4)nnc3s2)c1 | -8.38% (inactive) |
| Clc1ccc(-c2nnc3c4ccccc4nc(N4CCOCC4)n23)cc1Cl | 4.28% (inactive) |
| CC(C)n1ncc2c(C(=O)N3CCN(Cc4ccc(Br)s4)CC3)cc(C3CC3)nc21 | -10.1% (inactive) |
| CC(=O)c1c(C)[nH]c(C(=O)Nc2ccccc2N2CCOCC2)c1C | 6.19% (inactive) |
| Cc1ccc(CS(=O)(=O)CCC(=O)NCCCN2CCCC2)cc1 | -7.04% (inactive) |
| CCCn1c(N)c(C(=O)CSc2nnnn2-c2ccc(O)cc2)c(=O)n(C)c1=O | -2.28% (inactive) |
| COCC(=O)Nc1ccccc1Br | 6.59% (inactive) |
| CCc1nnc(NC(=O)C2CCC2)s1 | -4.19% (inactive) |
| COc1cc(CN(C2CCCCC2C)S(=O)(=O)c2ccc(S(=O)(=O)NC3CC3)cc2)cc(OC)c1OC (centres undefined) | -4.38% (inactive) |
| COc1ccc(-c2cc([C@H]3[C@@H]4C=CCC[C@@]4(C)C(=O)N3Cc3ccccc3)ccc2F)cc1 | 7.72% (inactive) |
